This is part of a sample that, as a whole, favours compounds with a hit. Of some 83,000 tested, about 20% had one in any assay.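 Assay: single dose, 48 h. Readout: percent growth (0 = no net growth; negative = cell death). Active: <10.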 A number with no mark means an inactive call. Active and inactive are the calls of the source.
Assays:
Experiment in all cases: NCI-60 one-dose screen, 48 h (100 = growth as untreated, 0 = no growth, -100 = all killed)
Settings in all cases: 10 µM unless noted
DU-145 prostate = system: DU-145 prostate
K-562 leukemia = system: K-562 leukemia
MALME-3M melanoma = system: MALME-3M melanoma
MDA-MB-231 breast = system: MDA-MB-231 breast
RXF 393 renal = system: RXF 393 renal
SF-268 CNS = system: SF-268 CNS
SF-295 CNS = system: SF-295 CNS
SF-539 CNS = system: SF-539 CNS
UACC-257 melanoma = system: UACC-257 melanoma
M14 melanoma = system: M14 melanoma

Compound	growth (DU-145 prostate)	growth (K-562 leukemia)	growth (MALME-3M melanoma)	growth (MDA-MB-231 breast)	growth (RXF 393 renal)	growth (SF-268 CNS)	growth (SF-295 CNS)	growth (SF-539 CNS)	growth (UACC-257 melanoma)	growth (M14 melanoma)
CCCCCCC(=O)C(C)C	106%	94.9%	89.2%	111%	101%	105%	101%	104%	92.8%	97.2%
COc1ccc(-c2nc(N)n(C(=S)Nc3ccccc3)n2)cc1	108%	95%	89.5%	93.9%	103%	96.3%	91.2%	97.1%	105%	98.8%
Cc1sc(NC(=O)c2ccc(C(C)(C)C)cc2)c(C(=O)O)c1C	61.6%	38.1%	111%	105%	114%	88.1%	35.7%	65.8%	101%	107%
COc1ccc2c(c1)/C(=C1/S/C(=N/c3nnc(C)s3)NC1=O)C(=O)N2Cc1ccc(Br)cc1	41.6%	34.8%	68.3%	53.4%	49.6%	36%	15.4%	42.7%	57.4%	37%
O=C(NCCO)C(F)(F)F	109%	105%	95.6%	107%	108%	102%	95.5%	93.5%	99.3%	101%
O=C(Cc1ccccc1[N+](=O)[O-])c1ccc2c(c1)OCO2	106%	94.1%	96.1%	109%	104%	94.1%	96.1%	101%	98.7%	103%
COc1cc([C@@H]2c3cc4c(cc3[C@H](O)[C@H]3COC[C@@H]23)OCO4)cc(OC)c1OC	96.7%	39.1%	43.3%	73.8%	83.1%	80.9%	56.3%	75%	75.8%	42.4%
O=Nc1ccc(O)c2ccccc12	56.7%	12.1%	-58.5% (active)	52.5%	10.9%	10.5%	62.9%	0.651% (active)	-68.5% (active)	-10.8% (active)
COc1nc(OC)nc(-c2cc(-c3cc(OC)c(OC)c(OC)c3)no2)n1	105%	95.1%	110%	90.5%	94.8%	100%	104%	112%	99.6%	111%
CCCNC(=O)Oc1ccc(/C(=C(/C)Cc2ccc(OC)cc2)c2ccc(OCCN3CCCC3)cc2)cc1	90.1%	-11.5% (active)	28.9%	57.6%	70%	72.4%	68.7%	77.8%	73.5%	-52.9% (active)
COc1ccc(C(=O)N2N=C(c3ccc(Br)cc3)CC2c2cn(-c3ccccc3)nc2-c2ccccc2)cc1 (stereo not given)	47.2%	43.4%	73.1%	61.3%	82.4%	71.9%	70.9%	92.4%	79.6%	39.1%
CCCCCCCCCCCCCCCCNC(=O)Nc1ccc(C)c(NC(=O)NCCCCCCCCCCCCCCCC)c1	112%	105%	89.8%	89.9%	108%	114%	114%	110%	105%	108%
CCCCCCCCC1OC1CCCCCCCC(=O)O (stereo not given)	116%	116%	90.1%	94.6%	101%	107%	97.4%	93.5%	95.3%	105%
CCCCCCCCCC[N+](C)(C)N	111%	71.6%	95%	101%	81.8%	98.6%	98.4%	89.1%	94.7%	105%
O=C(Nc1cccc(Cn2c(=O)[nH]c3ccc(Oc4ncccn4)cc3c2=O)c1)c1ccc(Cl)cc1	62.3%	4.84% (active)	41%	53.6%	51.4%	56.8%	39.4%	59.2%	25.9%	57.8%
Nc1nc2c(c3cnccc13)C(c1cccc(Cl)c1)Cc1cnccc1-2 (stereo not given)	10.7%	9.68% (active)	62.4%	8.99% (active)	7.47% (active)	20.7%	8.34% (active)	-18.5% (active)	60.2%	1.08% (active)
CCN(CC)c1ccc2nc3ccc(N=Nc4ccc(O)cc4)cc3[n+](-c3ccccc3)c2c1	82.1%	18.2%	35.4%	20.9%	30.6%	81%	66.8%	89.5%	-1.57% (active)	61.3%
CC(=O)/C(=C\c1c(-c2ccccc2)[nH]c2ccccc12)S(=O)(=O)c1ccccc1	-18.7% (active)	-53.4% (active)	62.6%	4.14% (active)	-28.2% (active)	7.87% (active)	-41.4% (active)	-38.1% (active)	-6.16% (active)	5% (active)
COC(=O)c1ccc2[nH]c(O)c(C(=Nc3ccc(N(C)C(=O)CN4CCN(C)CC4)cc3)c3ccc(CCO)cc3)c2c1	80.4%	8.34% (active)	19%	31.2%	30%	29.6%	93.2%	28%	77.6%	57.3%
CC(C)CCCCCOC(=O)c1ccccc1SSc1ccccc1C(=O)OCCCCCC(C)C	112%	96.3%	110%	99.5%	120%	110%	105%	99.4%	102%	104%
CN1CCN(Cc2ccc(NC(=O)c3cncc(C#Cc4c(N)ncc5ccc(F)cc45)c3)cc2C(F)(F)F)CC1	46.2%	-33.4% (active)	-80.7% (active)	-38.4% (active)	-73.8% (active)	35.7%	52.2%	-68.2% (active)	-55.9% (active)	-73.7% (active)
O=C(C(=O)N1CCOCC1)c1ccc(O[C@H]2O[C@H](CO)[C@@H](O)[C@H](O)[C@@H]2O)cc1	122%	106%	102%	98.4%	103%	123%	107%	99.2%	107%	98.8%
CC1C(=O)CCCC1=O	124%	103%	98.4%	101%	134%	112%	104%	98.9%	108%	111%
Cc1ccc([C@@H]2C[C@H](O)Cc3ccccc3N2)s1	111%	101%	104%	102%	126%	106%	107%	97.4%	100%	125%
COC(=O)C(Cc1cnc[nH]1)N1CC(=O)N2[C@@H](c3ccccc3)SC[C@H]2C1=O (stereo not given in full)	117%	106%	108%	116%	193%	104%	93.5%	105%	96.7%	101%
Cc1ccc(C(=O)Nc2ccc(CN3CCN(C)CC3)c(C(F)(F)F)c2)cc1C#Cc1cnc(N)c2ccc(F)cc12	-91.7% (active)	-78.2% (active)	-88.4% (active)	-90.7% (active)	-90.8% (active)	-75.2% (active)	-76.9% (active)	-92.5% (active)	-60.9% (active)	-83.1% (active)
Cc1c(O)c(N=Nc2ccc(C(=O)O)c(O)c2)c2ccccc2c1O	94.3%	60.6%	97.4%	86.4%	13.3%	119%	116%	81.7%	95.6%	53.4%
